# Data published in PubChem BioAssay AID2783 (National Center for Advancing Translational Sciences (NCATS), 2010).
# Inconclusive results are not listed. The source made the active and inactive calls. Calls follow the shape of the dose curve; as a rule, active = well fitted inhibition curve with a large enough effect in the polarisation, with a control signal flat (not every such curve was filed as active); inconclusive = small, poorly fitted or top-dose-only effect, or effect the other way, or a change in a side signal; inactive = no such curve, though single readings can be large or run the other way; the % refers to the polarisation.
# Target: Menin (Homo sapiens) (UniProt O00255)
# Experiment: Confirmation of Inhibitors Targeting the Menin-MLL Interaction in MLL Related Leukemias: Competition With Fluorescein Labeled MLL-derived Peptide
# Settings: Fluorescence polarization, fluorescein-MLL peptide displacement from menin; series mostly up to 100 µM
# Sequence of Menin (Homo sapiens) (O00255 whole entry, looked up): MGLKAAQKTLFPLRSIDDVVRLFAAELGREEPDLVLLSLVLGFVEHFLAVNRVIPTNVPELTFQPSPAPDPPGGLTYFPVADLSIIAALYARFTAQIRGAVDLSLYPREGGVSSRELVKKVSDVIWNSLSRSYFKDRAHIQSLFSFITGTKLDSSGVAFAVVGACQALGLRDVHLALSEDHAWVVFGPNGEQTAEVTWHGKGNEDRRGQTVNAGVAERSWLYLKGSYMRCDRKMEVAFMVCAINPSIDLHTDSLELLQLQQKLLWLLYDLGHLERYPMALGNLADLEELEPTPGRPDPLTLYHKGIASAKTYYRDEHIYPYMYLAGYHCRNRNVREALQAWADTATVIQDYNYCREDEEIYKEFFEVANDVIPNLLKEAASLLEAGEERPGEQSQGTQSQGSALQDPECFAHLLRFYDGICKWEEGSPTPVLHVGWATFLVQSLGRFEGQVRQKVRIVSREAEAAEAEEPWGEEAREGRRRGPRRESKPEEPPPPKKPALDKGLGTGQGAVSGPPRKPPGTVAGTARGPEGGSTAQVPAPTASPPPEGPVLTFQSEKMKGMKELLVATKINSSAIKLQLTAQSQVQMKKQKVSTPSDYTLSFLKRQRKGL
row,Structure (SMILES),outcome
1,CCCn1c(C2CCCN2c2nc(C)cs2)nc2cc(Cl)c(Cl)cc21 (stereo not drawn),inactive
2,O=C(CCC1CCCCC1)NCCN1C2=NC[C@H](Cc3ccc(O)cc3)N2C[C@H]1Cc1ccc(O)cc1,inactive
3,O=C(CSc1nnc(-c2c[nH]c3ccccc23)o1)N1c2ccccc2CCc2ccccc21,inactive
4,CCOC(=O)N1CCN(Cc2nnc(-c3ccccc3C)o2)CC1,inactive
5,Fc1ccccc1C1c2cccn2CCN1C(=S)Nc1ccc(Br)cc1 (stereo not drawn),inactive
6,CCCC(=O)NC(c1ccccc1Cl)c1ccc2cccnc2c1O (stereo not drawn),inactive
7,c1ccc2c(c1)NCC1CCCN21 (stereo not drawn),inactive
8,COc1cccc(C(=O)/C=C/Nc2ccc(S(=O)(=O)Nc3ccc(C(C)=O)cc3)cc2)c1,inactive
9,C[C@@H]1CN(C(=O)c2nc3ccc(Cl)cn3c2CNCC[C@@H]2C[C@@H]3C=C[C@H]2C3)C[C@H](C)O1,inactive
10,O=C(O)c1cc(S(=O)(=O)O)cc(Nc2c3ccccc3nc3ccccc23)c1O,inactive
11,O=C(Nc1ccc(F)c(Cl)c1)c1cc(-c2ccco2)on1,inactive
12,CCOC(=O)Cn1cnc2scc(-c3ccc(C)c(C)c3)c2c1=O,inactive
13,N#CC1=C(N)OC2=C(C(=O)CC(c3ccco3)C2)C1c1ccc(OCc2c(F)cccc2Cl)cc1 (stereo not drawn),inactive
14,O=C(Nc1cc(Br)ccc1O)c1cc(-c2cccs2)on1,inactive
15,C=C(C)CNC(=S)Nc1cccc2cnccc12,inactive
16,CCn1cnc2c1c(=O)n(CC(=O)O)c(=O)n2Cc1ccccc1,inactive
17,Cc1ccc(C(=O)Sc2cccccc2=O)cc1,inactive

row,Structure (SMILES),outcome
1,CCCc1nc2c(=O)[nH]c3ccccc3c2o1,inactive
2,CN1CCN(CC(=O)Nc2ccc(S(=O)(=O)N(C)C)cc2)CC1,inactive
3,Cc1ccc(NS(=O)(=O)c2csc(C(N)=O)c2)cc1C,inactive
4,COc1ccccc1NS(=O)(=O)c1cc(NC(=O)Nc2ccc(Cl)cc2Cl)ccc1N1CCCCC1,inactive
5,O=C(C1CCCN(Cc2cccc(Cl)c2)C1)N1CCCCC1 (stereo not drawn),inactive
6,O=S(=O)(NCCc1c[nH]c2ccccc12)c1ccccc1,inactive
7,COc1cc(O)c(C(=O)c2ccccc2)cc1O,inactive
8,CCCN(CCC)CCCNC(=O)c1cc2c(=O)[nH]c3ccccc3c2s1,inactive
9,Cc1ccc(C(C[N+](=O)[O-])c2c(C)[nH]n(-c3ccccc3)c2=O)cc1 (stereo not drawn),inactive
10,O=C(CSc1nnc(-c2c[nH]c3ccccc23)o1)c1ccc(-c2ccccc2)cc1,inactive
11,Cc1ccc(F)c(C2C3C=CCC(C)C3C(=O)N2Cc2ccccc2)c1 (stereo not drawn),inactive
12,CCCN1CCN(CC(O)COC(c2ccc(OC)cc2)c2ccc(OC)cc2)CC1 (stereo not drawn),inactive
13,Cn1c(=O)[nH]c(=O)c2c1nc(Br)n2CCSc1nc2ccccc2o1,inactive
14,C=C(C)[C@@H]1CC=C(CN2CCN(Cc3ccccc3)CC2)CC1,inactive
15,Cc1nc(N2CCN(C)CC2)c2c3c(sc2n1)CCCC3,inactive
16,O=C(CSc1nnnn1-c1ccc(O)cc1)N1N=C(c2ccc3ccccc3c2)CC1c1ccccc1 (stereo not drawn),inactive
